# ATG4B inhibitor = inhibitors of human ATG4B cysteine protease. ATG4B cleavage of LC3-PLA2, NBD-HPC fluorescence, 1 h. inhibition, % at 8.33 µM. Q9Y4P1. 340,000 compounds, 0.51% hits. AID 504462; in the data active means inhibition above about 40%
# Mot1-301 SUMO = SUMOylation pathway inhibition by Mot1-301 growth rescue | S. cerevisiae Mot1-301 growth rescue, ATP luminescence, 38.5C; percent above DMSO median, 100 means doubled | 320,000 compounds, 1% hits | AID 2716 | growth rescue, % at 18.8 µM;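 active means every valid replicate shows activation above 250% relative to neutral control wells; inactive means the rest, any valid replicate at or below 250%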;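 further: OY570 slx delta 5 strain wells were the positive control but not used for scaling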
# Calb FLC = C. albicans growth modulation with fluconazole | 300,000 compounds, 0.57% hits | C. albicans CaCi-2 (fluconazole-resistant clinical isolate) + fluconazole, Alamar Blue growth, 48 h | growth inhibition, % (test concentration not listed) | AID 1979;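 active means growth inhibition above about 58% in most replicates, limit read from the data, passing the limit was not always enough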;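 further: all wells also contain fluconazole at 8 µg/ml as a sub-toxic cotreatment; 0% = median of DMSO wells and 100% = median of geldanamycin control wells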
# FAS TE block = blocks the thioesterase domain of human fatty acid synthase | P49327 | recombinant FAS-TE, OMFH fluorogenic substrate, fluorescence endpoint | inhibition, % at 15 µM | 360,000 compounds, 0.67% hits | AID 602261;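 active means compounds whose normalised, plate-corrected inhibition of enzyme fluorescence in the single-dose primary screen is 50% or more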;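 further: 0% = DMSO with enzyme and 100% = substrate without enzyme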
# Target sequence (P49327 whole entry, looked up, the tested form may be a part): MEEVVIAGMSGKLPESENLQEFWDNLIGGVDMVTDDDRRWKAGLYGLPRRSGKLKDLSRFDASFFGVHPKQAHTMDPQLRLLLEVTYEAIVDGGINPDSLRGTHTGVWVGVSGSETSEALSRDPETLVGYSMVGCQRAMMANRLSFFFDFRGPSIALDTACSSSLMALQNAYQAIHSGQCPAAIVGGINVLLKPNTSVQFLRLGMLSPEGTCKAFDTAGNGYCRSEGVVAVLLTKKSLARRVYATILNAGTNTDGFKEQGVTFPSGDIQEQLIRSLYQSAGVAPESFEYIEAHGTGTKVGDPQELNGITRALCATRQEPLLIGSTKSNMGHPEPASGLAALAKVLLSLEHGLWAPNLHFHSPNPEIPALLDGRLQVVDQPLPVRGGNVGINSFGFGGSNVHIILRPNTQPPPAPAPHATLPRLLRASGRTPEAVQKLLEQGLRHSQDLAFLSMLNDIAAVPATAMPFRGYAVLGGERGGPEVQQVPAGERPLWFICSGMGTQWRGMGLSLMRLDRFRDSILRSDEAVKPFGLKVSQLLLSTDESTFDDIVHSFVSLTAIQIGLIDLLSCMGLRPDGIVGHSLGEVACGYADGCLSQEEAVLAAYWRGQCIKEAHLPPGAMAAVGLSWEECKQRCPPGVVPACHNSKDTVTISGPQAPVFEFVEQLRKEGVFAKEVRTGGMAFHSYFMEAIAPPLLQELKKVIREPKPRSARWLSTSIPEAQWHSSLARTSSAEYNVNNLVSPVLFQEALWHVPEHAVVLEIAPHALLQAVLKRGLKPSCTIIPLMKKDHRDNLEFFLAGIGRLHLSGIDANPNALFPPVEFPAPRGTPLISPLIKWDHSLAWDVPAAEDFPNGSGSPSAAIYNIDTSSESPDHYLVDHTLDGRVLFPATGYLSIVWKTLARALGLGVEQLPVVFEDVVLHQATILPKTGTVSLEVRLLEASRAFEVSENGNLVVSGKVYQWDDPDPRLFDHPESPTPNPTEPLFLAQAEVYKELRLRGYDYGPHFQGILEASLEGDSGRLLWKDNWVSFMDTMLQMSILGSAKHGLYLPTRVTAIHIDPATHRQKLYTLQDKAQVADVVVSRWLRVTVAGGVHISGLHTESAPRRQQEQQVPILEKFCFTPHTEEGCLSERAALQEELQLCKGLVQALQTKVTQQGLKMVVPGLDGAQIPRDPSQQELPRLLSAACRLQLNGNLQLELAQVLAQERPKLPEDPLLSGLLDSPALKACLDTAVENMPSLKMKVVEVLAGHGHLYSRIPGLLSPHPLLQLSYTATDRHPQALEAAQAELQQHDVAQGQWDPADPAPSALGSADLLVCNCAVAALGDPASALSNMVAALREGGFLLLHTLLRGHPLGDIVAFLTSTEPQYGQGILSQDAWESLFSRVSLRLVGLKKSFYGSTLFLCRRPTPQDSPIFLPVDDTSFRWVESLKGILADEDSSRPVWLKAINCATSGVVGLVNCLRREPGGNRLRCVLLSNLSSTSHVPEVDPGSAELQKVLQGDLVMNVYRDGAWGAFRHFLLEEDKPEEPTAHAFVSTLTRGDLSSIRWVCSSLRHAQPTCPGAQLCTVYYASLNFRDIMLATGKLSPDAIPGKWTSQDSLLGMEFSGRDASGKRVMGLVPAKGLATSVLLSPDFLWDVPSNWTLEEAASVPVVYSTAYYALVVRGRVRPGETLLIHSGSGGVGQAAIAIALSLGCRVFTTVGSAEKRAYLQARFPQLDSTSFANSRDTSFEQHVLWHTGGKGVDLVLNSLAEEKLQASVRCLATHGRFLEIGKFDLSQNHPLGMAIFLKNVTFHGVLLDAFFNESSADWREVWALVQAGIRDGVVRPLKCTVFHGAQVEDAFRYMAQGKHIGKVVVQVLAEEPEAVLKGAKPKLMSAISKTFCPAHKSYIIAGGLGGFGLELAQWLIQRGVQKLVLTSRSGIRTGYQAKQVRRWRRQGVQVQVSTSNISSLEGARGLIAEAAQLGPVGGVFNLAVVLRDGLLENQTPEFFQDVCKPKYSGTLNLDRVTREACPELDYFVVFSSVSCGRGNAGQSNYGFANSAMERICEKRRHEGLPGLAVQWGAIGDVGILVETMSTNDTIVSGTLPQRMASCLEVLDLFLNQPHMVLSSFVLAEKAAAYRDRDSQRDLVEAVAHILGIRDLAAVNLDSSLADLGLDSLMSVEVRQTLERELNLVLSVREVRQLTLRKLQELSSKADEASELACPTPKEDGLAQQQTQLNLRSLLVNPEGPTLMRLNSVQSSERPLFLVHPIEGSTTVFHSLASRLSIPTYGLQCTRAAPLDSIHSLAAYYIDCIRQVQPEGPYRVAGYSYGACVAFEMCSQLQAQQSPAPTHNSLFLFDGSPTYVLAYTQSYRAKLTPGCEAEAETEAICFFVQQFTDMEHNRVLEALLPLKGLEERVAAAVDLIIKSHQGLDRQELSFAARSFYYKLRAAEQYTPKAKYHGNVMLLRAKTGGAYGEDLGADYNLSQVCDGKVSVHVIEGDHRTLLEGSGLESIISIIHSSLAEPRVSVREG
# NadD inh = inhibitors of Staphylococcus aureus NadD; purified NadD enzyme, colorimetric absorbance read-out; 360,000 compounds, 0.78% hits; inhibition, % at 20 µM; in the data active means inhibition above about 26%
# NadD inh conf = NadD (S. aureus) inhibition, single concentration confirmation. shares compounds with NadD inh. purified S. aureus NadD, colorimetric enzyme assay. inhibition, % at 20 µM. 2,000 compounds, 13% hits; in the data active means inhibition mostly above about 42%, no sharp cut-off; inactive means mostly below about 42%
# * marks the source's active call; other numbers are inactive results; . = no result shown. Rows were chosen to be rich in hits. Some 3.1% of all compounds tested hit in one or more screens of this group.
SMILES,ATG4B inhibitor,Mot1-301 SUMO,Calb FLC,FAS TE block,NadD inh,NadD inh conf
COc1cc(NC(=O)[C@@H]2CCCN2S(=O)(=O)c2cccc3cccnc23)cc(OC)c1OC,-15,28,.,-11,4,.
O=C1NC[C@@H](CCCCN2CCN(CCc3ccc(O)cc3)C(=O)C2=O)N(Cc2ccccc2)C1=O,.,.,.,-6,9,.
CC1CC(C)CN(C(=O)c2ccc3c(=O)n(Cc4ccc5c(c4)OCO5)c(=S)[nH]c3c2)C1 (stereo not given),101*,823,-5,0,32*,5
Cc1cc2nc(-c3ccc(F)cc3)c(Cc3cccc(Cl)c3)n2c(C)c1Br,.,.,.,14,69*,29
Cc1cccc(C)c1-n1nnnc1C(c1ccnc2ccccc12)N(C)Cc1ccc(Cl)c(Cl)c1 (stereo not given),.,.,.,30,29*,9
CC(C)C[C@@H](CN1CCC[C@H]1CN1C(=O)C(=O)NC[C@@H]1Cc1ccc(O)cc1)N1C[C@H](Cc2ccccc2)N(CC2CCCCC2)C(=O)C1=O,.,.,.,1,28,.
COc1ccc(CN2CCC2(C)C(=O)Nc2ccc(OC)c(OC)c2)cc1 (stereo not given),.,.,.,-2,7,.
Cc1cc(C)n(-c2nc(SCC(=O)O)c3c4c(sc3n2)COC(C)(C)C4)n1,8,43,20,-6,3,.
COc1ccc(-n2c(SCC(=O)Nc3ccccc3)nnc2-c2ccc(NS(=O)(=O)c3ccc(C)cc3)cc2)cc1,3,190,-5,-2,49*,44
COc1ccc(C(=O)N2CCN(Cc3ccccc3)CC2)cc1[N+](=O)[O-],1,-2,4,1,0,.
CCCNC(=O)c1cc(C2CCCN(C(=O)c3ccc(NC(C)=O)cc3)C2)on1 (stereo not given),.,.,.,-7,-6,.
Cc1cc(C)cc(NC(=O)Cn2c(=O)oc3cc(S(=O)(=O)N4CC(C)CC(C)C4)ccc32)c1 (stereo not given),3,-17,-13,21,36*,3
O=C(CSc1ncn[nH]1)c1cc2ccccc2o1,-4,-8,-5,-16,6,.
CC(C)C[C@@H](CN1CCC[C@H]1CN1C(=O)C(=O)NC[C@@H]1Cc1ccc(O)cc1)N1C[C@H](Cc2ccc(O)cc2)N(CC2CCCCCC2)C(=O)C1=O,.,.,.,10,29,.
CCCOc1ccc(N)cc1N,-4,2,-3,-13,44*,-3
O=C1NC(Cc2ccc(O)cc2)c2nc3ccc(Br)cc3c(=O)n2-c2cc3ccccc3cc21 (stereo not given),.,.,.,18,31*,4
O=c1[nH]c(CN2CCN(c3ccc(O)cc3)CC2)nc2scc(-c3ccc(Cl)cc3)c12,-4,260,24,12,37*,23
O=C(O)COc1ccc(/C=N/NC(=O)c2cn(-c3ccccc3)nc2-c2ccccc2)cc1,-11,1,5,-1,6,.
COCCN(C(=O)CSc1nnc(-c2ccccc2F)o1)c1c(N)n(Cc2ccccc2)c(=O)[nH]c1=O,.,.,.,-4,2,.
N#Cc1ccccc1Cn1cc(/C=N/Nc2ccc([N+](=O)[O-])cn2)c2ccccc21,-6,198,-7,8,32*,5
Cc1cc(Cl)c(OCCCCN2CCOCC2)c(Br)c1,4,147,4,-8,0,.
CC(C)(C)c1ccc(C(=O)Nc2ccc(C(=O)NCc3cccnc3)cc2)cc1,-9,262,39,2,8,.
CCOc1ccccc1-c1cc(C(=O)N/N=C/c2ccc3c(c2)OCO3)c2ccccc2n1,-11,.,.,34,35*,12
Cc1sc2ncnc(SCC(=O)N3CCCCC3)c2c1C,-2,281,15,0,-1,.
CC(C)(C)c1ccccc1OCCCCCn1ccnc1,12,-18,40,-8,4,.
CC(=O)N1CCN(C2c3cccc4cccc(c34)C2NS(=O)(=O)c2ccccc2)CC1 (stereo not given),-1,9,5,4,-1,.
O=C(Nc1cccc(S(=O)(=O)NCc2ccco2)c1)c1cc(-c2ccc(F)cc2)nc2ccccc12,-13,162,15,8,13,.
O=C(/C=C/c1ccco1)Nc1ccc(N2CCCC2)cc1,18,-2,3,-5,36*,5

# From PubChem BioAssay
